High-throughput results from PubChem.
AmpC no deterg: AmpC beta-lactamase inhibition without detergent. P00811. AmpC nitrocefin hydrolysis, absorbance 480 nm, 0.0001% Triton. Potency, µM (doses to about 57.1 µM), for the others: at the highest dose activity change, negative = inhibition, most hits filed as inhibitors. actives 0.52% (n = 330,000). AID 485341;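 also: plate controls were no compound for no effect and no enzyme for full effect; nearly all actives have a fitted effect of over 20% in size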
Target sequence (P00811 whole entry, looked up): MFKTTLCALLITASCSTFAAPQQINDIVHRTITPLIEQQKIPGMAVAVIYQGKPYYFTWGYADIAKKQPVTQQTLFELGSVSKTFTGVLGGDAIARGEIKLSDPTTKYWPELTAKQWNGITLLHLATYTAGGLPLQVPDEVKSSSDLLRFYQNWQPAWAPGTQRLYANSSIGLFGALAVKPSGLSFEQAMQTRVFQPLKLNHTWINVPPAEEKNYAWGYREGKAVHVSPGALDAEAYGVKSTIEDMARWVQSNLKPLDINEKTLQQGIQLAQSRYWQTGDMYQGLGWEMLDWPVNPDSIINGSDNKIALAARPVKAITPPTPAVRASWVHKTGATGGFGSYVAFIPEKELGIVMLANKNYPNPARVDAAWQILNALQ
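AmpC (5.3 nM in the dispensed reagent) in 20 mM phosphate pH 7.0 with 0.01% (detergent screen) or 0.0001% Triton X-100 was preincubated with compounds for 15 min at room temperature. Nitrocefin was then added from an 800 uM solution, and hydrolysis was followed at 480 nm.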
AmpC inh detg: blocks E. coli AmpC beta-lactamase in detergent assay; AID 485294; P00811; Potency, µM (doses to about 114 µM), for inactives: top-dose activity change, negative = inhibition, actives largely listed as inhibitors; actives 0.041% (n = 370,000); AmpC hydrolysis of nitrocefin, absorbance 480 nm, 0.01% Triton;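 also: 0% = no-compound wells and -100% = no-enzyme wells; nearly all actives have a fitted effect of over 25% in size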
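20 mM phosphate pH 7.0 + 0.01% (detergent screen) or 0.0001% Triton X-100; 5.3 nM AmpC reagent; cpd preinc 15 min RT; nitrocefin (800 uM stock) to start; A480 q20 s × 4 min; Activity was normalised to no-enzyme and no-compound control wells.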
Giardia FBPA inh-1: inhibitors of Giardia lamblia fructose-1,6-bisphosphate aldolase | actives 0.71% (n = 290,000) | Potency, µM (titrated, usually from 59.6 µM), inactives show top-dose activity, negative = inhibition, actives largely listed as inhibitors | AID 2451 | purified Giardia FBPA; also: nearly all actives have a fitted effect of over 55% in size
Target sequence (A8B2U2 whole entry, looked up): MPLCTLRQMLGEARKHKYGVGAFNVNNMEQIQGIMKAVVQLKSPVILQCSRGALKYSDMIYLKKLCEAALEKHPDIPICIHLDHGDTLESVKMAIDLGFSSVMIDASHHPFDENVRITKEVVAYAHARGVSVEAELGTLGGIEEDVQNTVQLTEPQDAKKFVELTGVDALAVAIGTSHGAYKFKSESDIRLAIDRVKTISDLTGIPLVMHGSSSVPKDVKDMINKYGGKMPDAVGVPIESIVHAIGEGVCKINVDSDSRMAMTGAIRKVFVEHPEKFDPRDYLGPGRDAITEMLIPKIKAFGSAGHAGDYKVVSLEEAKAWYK
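Giardia FBPA (40 nM reagent) was preincubated 10 min at RT with compound (up to 57.5 uM final), then substrate plus GAPDH/TPI/NAD/arsenate coupling system with diaphorase/resazurin was added; resorufin fluorescence (525/598 nm) was read after 20 min.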
AMA1 RON2 block: inhibitors of Plasmodium falciparum AMA1-RON2 interaction; actives 0.2% (n = 360,000); AID 720542; Potency, µM (series often up to 58.2 µM), for inactives: at the top dose activity change, negative = inhibition, actives largely listed as inhibitors; AlphaScreen AMA1-biotinylated RON2 peptide binding;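 also: 0% = vehicle wells and -100% = peptide control; nearly all actives have a fitted effect of over 45% in size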
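AMA1 (3D7) with his tag at 25 nM final met compounds first, then biotinylated RON2 peptide at 25 nM; detection used donor plus acceptor beads, 10 µg/mL apiece, read by AlphaScreen after 30 min at room temperature.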
Giardia growth: Giardia lamblia growth inhibition. shares compounds with Giardia FBPA inh-1. Giardia lamblia trophozoite growth inhibition. Potency, µM (highest dose often 57.5 µM), inactives show at the top dose activity change, negative = inhibition, most hits filed as inhibitors. actives 5% (n = 1,500). AID 2785;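 also: trophozoites exposed to compound for 48 h at 37 °C; nearly all actives have a fitted effect of over 70% in size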
Mammalian tox: counter-screen for Giardia aldolase inhibitors: mammalian cell toxicity; shares compounds with Giardia FBPA inh-1; mammalian cell viability counter-screen, qHTS; Potency, µM (titrated, usually from 57.5 µM), for the others: at the top dose viability change, negative = toxicity, most hits filed as inhibitors; actives 4% (n = 1,500);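 also: Chinese hamster ovary cells used as mammalian cytotoxicity surrogate; viability measured as cellular ATP by luminescence; compound exposure lasted 48 h before reading; nearly all actives have a fitted effect of over 60% in size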
Giardia FBPA inh-2: confirmation of Giardia fructose-bisphosphate aldolase inhibitors; actives 5% (n = 1,500); purified Giardia aldolase enzyme activity, qHTS; Potency, µM (doses to about 57.5 µM), for inactives: at the highest dose activity change, negative = inhibition, hits mostly inhibitors; shares compounds with Giardia FBPA inh-1; also: nearly all actives have a fitted effect of over 45% in size
Rabbit aldolase: rabbit FBP aldolase inhibition by Giardia aldolase hits | Rabbit muscle FBPA enzyme inhibition, selectivity counter-screen | shares compounds with Giardia FBPA inh-1 | Potency, µM (titrated, usually from 57.5 µM), for inactives: at the top dose activity, negative = inhibition, hits mostly inhibitors | AID 2794 | actives 4% (n = 1,500); also: nearly all actives have a fitted effect of over 60% in size
GAPDH counter: counter-screen for Giardia aldolase inhibitors: GAPDH coupling enzyme | shares compounds with Giardia FBPA inh-1 | GAPDH coupling enzyme counterscreen, biochemical, qHTS | Potency, µM (titrated, usually from 57.5 µM), without a hit: at the top dose activity change, negative = inhibition, actives largely listed as inhibitors | actives 6% (n = 1,500); also: nearly all actives have a fitted effect of over 55% in size
* = called active by the depositor; ? = inconclusive; · = no result shown; [ ] = another dose, or the depositor's remark. Only some compounds are listed: those with a hit (about 1.1% of all), similar ones and a draw of the others. Calls follow the shape of the dose curve; as a rule, active = well fitted curve in the direction sought with a large enough effect; inconclusive = small, poorly fitted or top-dose-only effect, or another doubt; inactive = no such curve, though single readings can be large; an effect the other way counts as inactive or inconclusive. Unless noted, % is scaled to controls: 0 for no effect and ±100 for the full control effect; potency is read from the fitted curve at half-maximal effect.

SMILES	AmpC no deterg	AmpC inh detg	Giardia FBPA inh-1	AMA1 RON2 block	Giardia growth	Mammalian tox	Giardia FBPA inh-2	Rabbit aldolase	GAPDH counter
O=C(O)COc1ccc(/C=N/n2c(COc3ccccc3)nc3ccccc3c2=O)cc1	-29%	-1%	6%	-24%	·	·	·	·	·
O=S(=O)(c1ccc(Cl)cc1)N1CCCC(c2nc(-c3ccc(F)cc3)no2)C1 (centres undefined)	-15%	4%	·	-17%	·	·	·	·	·
CCC(NC(=O)NNC(N)=S)(C(F)(F)F)C(F)(F)F	-13%	2%	20µM*	45%	17%	9%	6%	3%	7%
CC(=O)c1ccc(N2CCN(CC(=O)N(C3CC3)C3CCS(=O)(=O)C3)CC2)c(F)c1 (centres undefined)	5%	-2%	·	-4%	·	·	·	·	·
CCc1c(O)nc(SC2CC(=O)N(c3ccc(F)c(Cl)c3)C2=O)[nH]c1=O (centres undefined)	-32%	-12%	3.2µM*	18%	11%[38.3 µM]	-7%	?	15%	5%
CC(C)(C)c1cc(=O)n(-c2ccccc2)[nH]1	-20%	-12%	0.63µM*	-11%	·	·	·	·	·
Cn1c(=O)c2cc(NC(=O)CCc3cccnc3)ccc2n1Cc1ccc(F)cc1	·	·	·	-4%	·	·	·	·	·
NS(=O)(=O)c1ccc(Nc2ccccc2)c([N+](=O)[O-])c1	-20%	-3%	-2%	-12%	·	·	·	·	·
O=C(NC1CCCC1)c1cccnc1N1CCCCCC1	-13%	-4%	3%	-1%	·	·	·	·	·
O=C(Nc1cc(C(F)(F)F)ccc1Cl)c1cnn(-c2ccccc2)c1-n1cccc1	·	1%	·	·	·	·	·	·	·
CN(Cc1ccccc1)C(=S)NC(=O)c1cccs1	-28%	-17%	13µM*	57%	?	-20%	2%	8%	13%
C/C(CCN1CCCCc2nc(C)c(C)cc21)=N\OC[C@@H](O)COCc1ccco1	·	·	-1%[12.9 µM]	·	·	·	·	·	·
CCCCN=C1NN=C(c2cccc([N+](=O)[O-])c2)CS1	-32%[11.4 µM]	-12%	-4%	35%	·	·	·	·	·
COc1ccc2nc3c(cc2c1)Cc1ccccc1-3	·	·	18µM*	·	·	·	·	·	·
CCOc1ccc(NC(=O)CC(NCc2ccccn2)C(=O)O)cc1 (centres undefined)	-1%	1%	5µM*	-94%	-14%[38.3 µM]	22%	13%	-5%	-25%
Brc1cccc(OCCCCn2cncn2)c1	-8%	-13%	28µM*	-7%	13%	15%	0%	0%	8%
CC1(C(=O)NCC2CC2)Cc2c(-c3ccccc3)ccnc2O1 (centres undefined)	·	·	·	5%	·	·	·	·	·
COc1ccccc1N1CCN(CC(=O)c2ccc(F)cc2)CC1	-6%	-11%	16µM*	-41%	-24%	7%	-18%	3%	5%
O=C(Nc1ccc2nc(SCc3ccccc3)sc2c1)c1ccccc1F	·	5%	·	·	·	·	·	·	·
O=C(Oc1ccc[nH]c1=O)c1ccccc1	·	·	·	3%	·	·	·	·	·
CCOC(=O)c1c(C)[nH]c(CCC(=O)NCc2ccccc2C)c1C	·	7%	·	·	·	·	·	·	·
Cc1cccc(NC(=O)CSc2c3c(nc4ccccc24)CCC3)n1	-26%	?	1%	-14%	·	·	·	·	·
O=S1(=O)CC(N2CCCCC2)CN1CCc1ccccc1 (centres undefined)	·	·	·	14%	·	·	·	·	·
CCCCc1ccc(NC(=O)Cn2cnc3c2c(=O)n(C)c(=O)n3C)cc1	·	5%	·	·	·	·	·	·	·
O=S1(=O)N=C(N/N=C/c2cccs2)c2ccccc21	-19%	?	2µM*	27%	-3%[38.3 µM]	-5%	1%	12%	4%
SMILES	AmpC no deterg	AmpC inh detg	Giardia FBPA inh-1	AMA1 RON2 block	Giardia growth	Mammalian tox	Giardia FBPA inh-2	Rabbit aldolase	GAPDH counter
COc1ccc(NC(=O)CC(NCc2ccccn2)C(=O)O)cc1 (centres undefined)	-11%	-8%	11µM*	19%	20%	10%	14%	-12%	-11%
CC(=O)Nc1cccc(Nc2nc3ccccc3n3c(C)nnc23)c1	·	21%	·	·	·	·	·	·	·
Cc1oc(CSCCSCc2cc(C(=O)O)c(C)o2)cc1C(=O)O	171%	?	14µM*	3%	61%	9%	-1%	-7%	11%
COC(=O)/C=C1\S/C(=N/N=C/c2ccccc2)NC1=O	-22%	-4%	0%	2%	·	·	·	·	·
CCCCC(=O)NC(=S)NNC(=O)c1ccc(OC)cc1	-51%	35µM*	6%	109%	·	·	·	·	·
O=P(O)(O)CP(=O)(O)O	-18%	10%	6.3µM*	·	119%	9%	24%	2%	15%
COc1ccc(CCNC(=S)NC(=O)c2ccc(Br)cc2)cc1OC	-25%	0%	-9%	56%	·	·	·	·	·
N#CC(=C1C=C(Br)C(=NO)C=C1Cl)c1ccc(Cl)cc1	·	·	·	20µM*	·	·	·	·	·
Cc1ccc(S(=O)(=O)N2CCN(C(=O)CSc3nnc(C)c(=O)[nH]3)CC2)cc1	-23%	?	28µM*	-14%	?	5%	6%	14%	22%
CC1=NN(C(N)=S)C(=O)C1N=Nc1ccccc1C(=O)O (centres undefined)	-43%	?	14µM*	86%	-14%[10.4 µM]	-9%	3%	6%	9%
CC1CCCCN1S(=O)(=O)c1ccc(C(=O)Nc2nnc(-c3ccncc3)o2)cc1 (centres undefined)	-27%	-2%	5µM*	66%	?	?	4%	13%	8%
